Shown are actives, neighbours in structure and some others; about 3.6% of the full set was active somewhere.
mHTT CaM bind: mHTT-calmodulin interaction abrogation; P42858; AlphaScreen His-mHTT/GST-CaM binding, luminescence; inhibition, % at 15 µM; hit rate 3.6% among 190,000; AID 1671202
Pf apPOL inh: Pf-apPOL DNA polymerase inhibition. Recombinant Pf-apPOL, molecular beacon fluorescence, 1.5 h. inhibition, % at 10 µM. hit rate 0.25% among 210,000
Each line names hits and unclear results; the compound was inactive in the other large screens; ! = not confirmed by another sample. No stated cut-off is given here; in the data, active means inhibition above about 50%; inactive means the rest.

Cc1nc(C(=O)N2CCN(Cc3cccc(F)c3)CC2)c(C)n1C1CCN(C)CC1	none
CCOc1cccc2cc(C(=O)Nc3ccc(S(N)(=O)=O)cc3)oc12	none
C=CCn1c(SCC(=O)NCCc2ccc(OC)c(OC)c2)nnc1-c1cccnc1	none
O=C(Nc1cccc(C(=O)Nc2cccc(Cl)c2)c1)NC1(c2ccccc2)CC1	none
Cc1ccc(S(=O)(=O)Nc2ccc(S(=O)(=O)Nc3nccs3)cc2)cc1	none
CC(=O)Nc1nonc1N1C(=N)S/C(=C\c2ccc(-c3ccc(F)cc3)o2)C1=O	mHTT CaM bind 62.0
O=C(O)Cc1c[nH]c2ccc(O)cc12	mHTT CaM bind 85, Pf apPOL inh 95!
CCOc1nccnc1N1CCC(NC(=O)NCCOC)C1 (stereo not drawn)	none
CC(C)NC(=O)c1ccccc1OCC1CCN(C(=O)c2ccccc2)CC1	none
COc1ccc(-n2nc3c(c2NC(=O)c2ccc(Br)cc2)CSC3)cc1	none
Cc1ccc(C)c(CNC(=O)c2cn3c(n2)CN(CC(C)C)CC3)c1	none
C[C@H]1C(c2cccc(Cl)c2)=NN(c2ccccc2)[C@@H]1CO	none
O=c1/c(=C/c2ccccc2Br)sc2nc(-c3ccccc3)nn12	none
CC[C@H]1C(c2cccc(C)c2)=NN(c2ccccc2)[C@@H]1CO	none
CCN1c2cc(Cl)ccc2C(=O)NC12CCN(C(=O)NCc1ccc(F)cc1)CC2	mHTT CaM bind 57.6
O=C1NC(=Nc2ccccc2)S/C1=C/c1ccc(O)c(O)c1	none
O=C(c1cc(-c2ccc(F)cc2)n[nH]1)N1CCN(c2ccc(-c3ccccn3)nn2)CC1	mHTT CaM bind 100.1
CCCn1c(C(=O)N(C)Cc2ccccc2)cc2sc(C)cc21	mHTT CaM bind 91
COc1ccc(N2CC(c3nnc(NC(=O)Cc4ccccc4C)o3)CC2=O)cc1 (stereo not drawn)	none
CCc1ccc2c(c1)C(=O)C(=O)N2	none
C[C@@H](c1ccccc1)N1C[C@H](COCc2ccccc2)Oc2cc(N3CCC[C@H]3CO)ccc2S1(=O)=O	none
COc1ccc(C)cc1NC(=O)c1c(-c2c(Cl)cccc2Cl)noc1C	none
CCOCCCNC(=O)C1CCN(Cc2cc3ccccc3n2Cc2ccccc2)CC1	mHTT CaM bind 76
COc1ccc(N2CC(c3nnc(NC(=O)c4cccc(Cl)c4)o3)CC2=O)cc1 (stereo not drawn)	mHTT CaM bind 56.4
CC(C)[C@H]1COCCS(=O)(=O)N1Cc1ccccc1-c1cccc2c1oc1ccccc12	mHTT CaM bind 53
CCCC1c2ccc(C)n2CCN1C(=O)Nc1ccc(F)c(Cl)c1 (stereo not drawn)	mHTT CaM bind 90
COc1ccc(Cc2nnc(NC(=O)CSCc3ccccc3)s2)cc1OC	none
Cc1cccc(NCc2ccc([N+](=O)[O-])cc2)c1	none
O=C(NNC(=O)C(F)(F)Sc1ccccc1)c1ccsc1	Pf apPOL inh 54 (no result: mHTT CaM bind)
CC(C)CC(=O)N1CC(C)C(c2nc(-c3ccccc3)no2)C1 (stereo not drawn)	none
COc1ccc(OC)c(CN2CCc3nc(Nc4ccccc4OC)ncc3C2)c1	mHTT CaM bind 56
O=C(COc1ccc2c(c1)OC(=Cc1ccco1)C2=O)c1ccc(Br)cc1	none
COc1cc(CN2CCCCCC2)cc(I)c1O	none
Cc1ccccc1Cn1cc(-c2ccncc2)cc1C(=O)N1CCN(C)CC1	none
NC(Cc1c[nH]c2ccc(O)cc12)C(=O)O (stereo not drawn)	none (no result: mHTT CaM bind)
CN(C)c1ccc(N2CCC(C(=O)N3CCC4(CC3)OCCO4)CC2)nn1	none
O=C(Cn1cnc2c(oc3ccccc32)c1=O)Nc1ccc(F)c(Cl)c1	none
O=S(=O)(Nc1cc(Cl)cc(Cl)c1)c1ccc(Cl)cc1	none (no result: Pf apPOL inh)
Brc1cccc(-c2noc(CSc3nccn3-c3ccccc3)n2)c1	mHTT CaM bind 63
Cc1nc(CC(=O)NC2CCc3[nH]c4ccc(Cl)cc4c3C2)c(C)s1 (stereo not drawn)	mHTT CaM bind 99
CCCN(CCO)C/C(C)=C/c1ccccc1	none
CCC1=NN(C(=O)c2ccc([N+](=O)[O-])cc2)C(O)(c2ccccc2)C1 (stereo not drawn)	none
CC(C)(C)C(=O)Nc1nnc2ccccn12	none
N#CC1=C(N)SC(N)=C(C#N)C1c1ccc(F)c(Br)c1	none (no result: Pf apPOL inh)
Cc1ccc(Cl)c(NC(=O)c2[nH]c3cc(C)sc3c2CN(C)C)c1	none
COc1cccc(C(=O)Nc2nnc(SC)s2)c1	none
COc1ccccc1CNc1ccc2c(c1)ncn2-c1ccccc1	mHTT CaM bind 69
Cc1ccc(Nc2nc(-c3ccc([N+](=O)[O-])cc3)cs2)cc1C	mHTT CaM bind 75
CCC(=O)N1CCc2cc(Br)cc(S(=O)(=O)NCCCN3CCC(C)CC3)c21	none
CC1=C(c2ccc(Cl)cc2)NN=C(N=Cc2ccco2)S1	none
COc1ccc(C=C2Oc3c(ccc(O)c3CN3CCCC3)C2=O)cc1	none
COc1ccc(C(=O)C=Cc2ccc(Cl)cc2)c(O)c1	none
CC1=C(C(=O)OC(C)C)C(c2ccccc2Cl)NC(=O)N1C (stereo not drawn)	none
Cc1ccc(C2=NC(=O)/C(=C/c3sccc3C)S2)cc1	mHTT CaM bind 53
Fc1ccc(C2Cn3nc(-c4nc(C5CCCCC5)no4)cc3CO2)cc1 (stereo not drawn)	none
O=C1C(=Cc2ccco2)COCC1=Cc1ccco1	none (no result: mHTT CaM bind)
O=C(NCc1ccc(-n2ccnc2)cc1)c1ccccc1	none
Cc1cccc(-n2nc3c(c2NC(=O)/C=C/c2ccco2)CSC3)c1C	mHTT CaM bind 95.0
CCN(CC)c1ccc(CN2CCSCC2)cc1	none
COc1ccc(-c2[nH]n(-c3nc4ccccc4s3)c(=O)c2C=NCc2ccccn2)cc1	mHTT CaM bind 84
COc1ccc(N2CCN(C(=O)c3cccc(F)c3)C(C)C2=O)cc1 (stereo not drawn)	none
O=[N+]([O-])c1cc2c(cc1C1N(Cc3ccccc3)CCN1Cc1ccccc1)OCO2	mHTT CaM bind 60.0
Cc1cccn2c(=O)c(C=Nc3ccc(Cl)cc3)c(NCc3ccco3)nc12	none
O=C(Nc1nc(-c2ccc([N+](=O)[O-])cc2)cs1)c1ccc2ncsc2c1	none
COc1ccc(Oc2ccc(N)cc2)cc1	none
O=C(NCc1ccccn1)c1cccc(N2CCNC(c3ccccc3)C2)n1 (stereo not drawn)	mHTT CaM bind 85.4
Cc1cccc(C(=O)Nc2c3c(nn2-c2ccc([N+](=O)[O-])cc2)CSC3)c1	none
COc1cccc(/C=C2/SC(=Nc3cc(C)cc(C)c3)NC2=O)c1O	mHTT CaM bind 52
COCCNC(=O)CCCN1C(=O)CCn2nc(C)cc21	none
COc1ccc(C(=O)CC(=O)c2ccccc2)cc1	none
COc1cccc(CNc2ccccc2)c1	none
O=C(NCc1ccc(F)cc1Cl)C1CCCN(c2nccc3sccc23)C1 (stereo not drawn)	none
CC(=O)OCC(OC(C)=O)C(OC(C)=O)C(CNC(=O)c1ccc(C)c(C)c1)OC(C)=O (stereo not drawn)	none (no result: mHTT CaM bind)
CC(C)C(=O)NCc1csc(C2CCCN(C(=O)c3ccccc3)C2)n1 (stereo not drawn)	none
